About 83,000 compounds went through this panel and 20% of them were active in at least one assay; those are over-represented in the sample as a whole.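 Compound tested at a single concentration for 48 hours in 96-well plates; a percent growth value below 10 was scored as active.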 Calls of active or inactive are those of the source.
The compounds below were run on NCI-H23 lung (assay: NCI-60 one-dose screen, 48 h (100 = growth as untreated, 0 = no growth, -100 = all killed)). Conditions: 10 µM unless noted.
Method: Growth inhibition of the NCI-H23 human Non-Small Cell Lung tumor cell line is measured as a screen for anti-cancer activity. Cells are grown in 96 well plates and exposed to the test compound for 48 hours. Compounds are tested at a single concentration, which is 10^-5 M for most compounds. The reported endpoint is percent growth (GI% or GIPRCNT), where numbers from 0 - 100% represent growth inhibition, and numbers from -100% - 0 represent cell death. For example, a value of 40 represents 60% growth inhibition. A value of 0 means no net growth occurred over the course of the experiment. A value of -40 indicates 40% of cells at the beginning of the experiment died by the end of the experiment. A value of -100 means all cells are dead at the end of the experiment.
NCI-60 Human Tumor Cell Lines Screen was performed using the standard one-dose NCI protocol, which is described in more detail at https://dtp.cancer.gov/discovery_development/nci-60/default.htm.
Compounds with GIPRCNT values below 10 were considered active. Activity score was based on GIPRCNT using the following formula: […]
Score is 0 for GIPRCNT values of 100 or above, 50 for GIPRCNT values of 0, and 100 for GIPRCNT values of -100.
For `C=CCCCC(=O)CCC(=O)OCC1O[C@@H](O[C@@H]2C(O)[C@@H](OC(C)=O)C(C)O[C@H]2O[C@H](CC=C)CCCCC)C(O)[C@@H](OC(=O)/C(C)=C/C)[C@@H]1OC(=O)/C=C/c1ccccc1` (stereo not given in full), the growth was 35.3% (inactive). In the case of `O=C(c1c(F)ccc(NS(=O)(=O)N2CC[C@@H](F)C2)c1F)c1c[nH]c2ncc(-c3cnc(C4CC4)nc3)cc12`, the growth was 58.6% (inactive). `COCCN1CCN(Cc2ccc(-c3n[nH]c4c3C(=O)c3c(NC(=O)NN5CCOCC5)cccc3-4)cc2)CC1` was tested, and the growth was -33.7% (active). In the case of `O=C(Nc1ccc(N=Nc2ccccc2)cc1)c1cccc2ccccc12`, the growth was 81.2% (inactive). In the case of `CNC(=O)c1cc(Oc2ccc(NC(=O)Nc3ccc(Cl)c(C(F)(F)F)c3)c(F)c2)ccn1`, the growth was -25.8% (active). In the case of `O=C1C=CC2(NN=C(c3ccccc3)N2c2ccc(Cl)cc2)c2cccc(O)c21` (stereo not given), the growth was 13.6% (inactive). In the case of `Nc1c(C(=O)c2ccccc2)sc2nc(-c3cccs3)cc(-c3cccs3)c12`, the growth was 67% (inactive). In the case of `Nc1nc(=S)c2ncn(C3OC(COC(=O)c4ccc(Cl)cc4)C(OC(=O)c4ccc(Cl)cc4)C3OC(=O)c3ccc(Cl)cc3)c2[nH]1` (stereo not given), the growth was 91.9% (inactive). `Cc1ccc(F)c(NC(=O)Nc2ccc(-c3cccc4[nH]nc(N)c34)cc2)c1` was tested, and the growth was 9.14% (active). For `NC1=Nc2cc(OCCCN3Cc4ccccc4C3)c(OCC3CC3)cc2C12CCCC2`, the growth was 77.2% (inactive). With `CC1(O)CCC2CC3OC3(C)CCC3OC3(C)C(O)CC1C2(C)C` (stereo not given) the growth was 96% (inactive). For `Cc1cccc(NC(=O)[C@@H]2c3ccccc3C(=O)N(c3ccc(Cl)cc3)[C@H]2c2ccc(Cl)cc2)n1`, the growth was 57.9% (inactive). `COC(=O)[C@H](Cc1ccc(O)cc1)NC(=O)[C@@H](OC)[C@@H]1Cc2cc3cc(OC4CC(OC5CC(O)C(O)C(C)O5)C(O)C(C)O4)c(C)c(O)c3c(O)c2C(=O)[C@H]1OC1CC(OC2CC(OC3CC(C)(O)C(O)C(C)O3)C(O)C(C)O2)C(O)C(C)O1` (stereo not given in full) was tested, and the growth was -38.6% (active). For `CCN(CCN(C)C)C(=O)CNCc1cc(C(N)=O)ccn1`, the growth was 101% (inactive). `CCN(CCO)CCCOc1ccc2c(Nc3cc(CC(=O)Nc4cccc(F)c4)[nH]n3)ncnc2c1` was tested, and the growth was 29.2% (inactive). With `CCCCn1c(C)nc2cc(Nc3nc(N4CCCCC4)nc4nc[nH]c34)ccc21` the growth was 51.4% (inactive). With `COC(=O)CNC(=O)[C@@H](OC)[C@@H]1Cc2cc3cc(OC4CC(OC5CC(O)C(O)C(C)O5)C(O)C(C)O4)c(C)c(O)c3c(O)c2C(=O)[C@H]1OC1CC(OC2CC(OC3CC(C)(O)C(O)C(C)O3)C(O)C(C)O2)C(O)C(C)O1` (stereo not given in full) the growth was -16.8% (active). With `COc1ccc2c(CCC(c3ccccc3)c3ccccc3)c3[n+](cc2c1OC)CCc1cc2c(cc1-3)OCO2` the growth was 0.765% (active). With `CN1CCC(COc2cnc(-c3cccc(Cn4nc(-c5cccc(C#N)c5)ccc4=O)c3)nc2)CC1` the growth was 62.5% (inactive). With `COc1ccc(C2CC(=O)c3c(O)c(OC)c(OC)c(OC)c3O2)c(O)c1` (stereo not given) the growth was 27.5% (inactive). For `Cc1cc(N(CCNc2ccnc3cc(Cl)ccc23)Cc2ccc3c(c2)OCO3)nc(N2CCCC2)n1`, the growth was 20.8% (inactive). With `Cc1nn(-c2nc3ccccc3[nH]2)c2c1C(c1ccc(OCc3ccc(F)cc3)cc1)CC(=O)N2` (stereo not given) the growth was 46.9% (inactive). `O=C1CC(c2ccc3c(c2)OCO3)c2ncn(-c3ccc(Cl)cc3)c2N1` (stereo not given) was tested, and the growth was 41% (inactive). In the case of `CC(CCCC(=O)O)c1ccoc1` (stereo not given), the growth was 97.7% (inactive). In the case of `O=C(COc1ccc(/C=C2\Cc3ccc(Cl)cc3C2=O)cc1)Nc1nccs1`, the growth was 88.9% (inactive). In the case of `Cc1c(Cn2c(C)nc3c(C(=O)O)cc(N4CCOCC4)cc32)cccc1C(F)(F)F`, the growth was 105% (inactive). For `COc1ccc2c(OCc3nnc4ccc(-c5ccccc5)nn34)ccnc2c1`, the growth was 70.2% [2.5 µM] (inactive). `C=CC[n+]1c(/C=C/C=C2\N(C)c3ccccc3C2(C)C)sc2ccc(OC)cc21` was tested, and the growth was 11.6% (inactive). `CN1CCN(CC(=O)Nc2ccc(-c3nc4ccccc4s3)cc2)CC1` was tested, and the growth was 82.2% (inactive). In the case of `COc1cc2cc(NCc3ccc(Cl)cc3)nc(C)c2cc1OC`, the growth was 23.7% (inactive). In the case of `CNC(=O)c1cc(Oc2ccc3nc(NC(=O)Nc4ccc(Cl)c(C(F)(F)F)c4)sc3c2)ccn1`, the growth was 16.5% (inactive). With `O=C1/C(=C\c2cccc(OCCCCCOc3ccc(Cl)cc3)c2)N=C2SCCCN12` the growth was 35% (inactive). With `Cc1cc([C@@H](C)Nc2ccccc2C(=O)O)c2nc(N3CCOCC3)cc(=O)n2c1` the growth was 54.8% (inactive). For `Cc1cc(O)cc(-c2c(-c3ccnc(-c4cccnc4)c3)cnn2C)c1`, the growth was 93.6% (inactive). In the case of `COc1cnc2c(c1)C(=O)c1c-2n(CCCn2ccnc2)c(=O)c2cc(Cl)ccc12`, the growth was -1.2% (active). For `O=C1NC(=O)/C(=C/c2ccc3nccc(-c4ccncc4)c3c2)S1`, the growth was -17.4% (active). With `CCCCOc1nc2cc(Cl)ccc2cc1/C=C/c1cc(/C=C/c2cc3ccc(Cl)cc3nc2OCCCC)n(-c2ccccc2)n1` the growth was 83.3% (inactive). For `COc1ccc(-c2nc(N)ncc2Oc2ccccc2OC)c(O)c1`, the growth was 38.8% (inactive). `CCN1CCN(c2nc(C)cc(N(CCCNc3ccnc4cc(Cl)ccc34)Cc3ccc4c(c3)OCO4)n2)CC1` was tested, and the growth was 46% (inactive). In the case of `N#Cc1c(-c2ccc(C(F)(F)F)cc2)c(F)c(NCCC2CCC(O)C2)n2c1nc1ccccc12` (stereo not given), the growth was 72.5% (inactive).

From PubChem BioAssay (NCI)
